Test results: PubChem BioAssay (NCI)
About 79,000 compounds went through this panel and 15% of them were active in at least one assay; those are over-represented in the sample as a whole. Active and inactive are the calls of the source. Rule as the data show it: active = growth inhibition above about 70%; inactive = the rest.

Assays:
[1] = NCI Yeast Anticancer Drug Screen. Data for the rad50 strain (AID 155);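 also: 0% = growth of vehicle-only cultures of the same strain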; conditions: S. cerevisiae rad50 strain growth inhibition, stronger effect = higher value
Outline: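 A DNA repair-deficient yeast mutant serves as the test organism; compound-induced growth inhibition is calculated against vehicle-treated cells.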

[2] = NCI Yeast Anticancer Drug Screen. Data for the mec2-1 strain (AID 157); conditions: S. cerevisiae mec2-1 strain, stronger effect = higher value
Outline: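 Readout is yeast growth inhibition, normalised to vehicle-treated controls, in the mec2-1 strain exposed to compound.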

[3] = NCI Yeast Anticancer Drug Screen. Data for the sgs1 mgt1 strain (AID 161);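 also: 0% = growth of cultures given vehicle only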; conditions: S. cerevisiae sgs1 mgt1 strain, stronger effect = higher value
Outline: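 Compounds are added to genetically altered yeast, and growth is compared with cultures given vehicle alone to give percent inhibition.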

[4] = NCI Yeast Anticancer Drug Screen. Data for the cln2 rad14 strain (AID 165);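 also: 0% = growth equal to vehicle treated cultures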; conditions: S. cerevisiae cln2 rad14 strain, stronger effect = higher value
Outline: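 Relative to vehicle controls, growth inhibition of compound-treated cln2 rad14 yeast was recorded.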

[5] = NCI Yeast Anticancer Drug Screen. Data for the bub3 strain (AID 167); conditions: S. cerevisiae bub3 mutant strain, stronger effect = higher value
Outline: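 Inhibition values come from growth of compound-treated mutant yeast normalised to vehicle-treated controls.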

[6] = NCI Yeast Anticancer Drug Screen. Data for the mlh1 rad18 strain (AID 175); conditions: S. cerevisiae mlh1 rad18 strain growth inhibition, stronger effect = higher value
Outline: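 Test agents were incubated with a yeast strain of defined genotype (DNA damage repair defect). Inhibition of growth was derived by comparison with vehicle-exposed cultures.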

[7] = at 5.0 µM (retest, dose inferred, filed as 0.5)
[8] = at 50.0 µM (retest, dose inferred, filed as 5.0)

Measured: growth inhibition

COC1OC(OC)[CH]([Hg][Cl])C1OC (stereo not given)
active: [1]; [7] 99% | [1]; [8] 99% | [1]; at 50.0 µM 99.5% | [2]; [7] 99% | [2]; [8] 100% | [2]; at 50.0 µM 99.7% | [3]; [7] 99% | [3]; [8] 99% | [3]; at 50.0 µM 99.4% | [4]; [7] 99% | [4]; [8] 99% | [4]; at 50.0 µM 98.5% | [5]; [7] 100% | [5]; [8] 99% | [5]; at 50.0 µM 99.2% | [6]; [7] 99% | [6]; [8] 99% | [6]; at 50.0 µM 99.4%

OC1CCCC2CCCNC12 (stereo not given)
active: [1]; [7] 84% | [1]; [8] 97% | [1]; at 50.0 µM 86.4% | [2]; [7] 79% | [2]; [8] 98% | [2]; at 50.0 µM 90% | [3]; [7] 97% | [3]; [8] 98% | [3]; at 50.0 µM 90% | [4]; [7] 81% | [4]; [8] 98% | [4]; at 50.0 µM 86.3% | [5]; [7] 96% | [5]; [8] 98% | [5]; at 50.0 µM 91.8% | [6]; [7] 73% | [6]; [8] 97% | [6]; at 50.0 µM 91.2%

CSCCC([NH-])C(=O)O.CSCCC([NH-])C(=O)O.[Zn+2] (stereo not given)
inactive: [1]; [7] 2% | [1]; [8] 1% | [2]; [7] 1% | [2]; [8] 1% | [3]; [7] 2% | [3]; [8] -1% | [4]; [7] 4% | [4]; [8] -6% | [5]; [7] 4% | [5]; [8] 6% | [6]; [7] 4% | [6]; [8] 3%
active: [1]; at 50.0 µM 98.2% | [2]; at 50.0 µM 99.2% | [3]; at 50.0 µM 99.2% | [4]; at 50.0 µM 99.2% | [5]; at 50.0 µM 99% | [6]; at 50.0 µM 99.3%

CC(C)[S-].CC(C)[S-].[Pt+2].c1ccc([PH+](c2ccccc2)c2ccccc2)cc1.c1ccc([PH+](c2ccccc2)c2ccccc2)cc1
inactive: [1]; [7] 4% | [2]; [7] 5% | [3]; [7] 2% | [4]; [7] -2% | [4]; at 50.0 µM 55.9% | [5]; [7] 7% | [5]; at 50.0 µM 67.3% | [6]; [7] 4%
active: [1]; [8] 96% | [1]; at 50.0 µM 88.2% | [2]; [8] 97% | [2]; at 50.0 µM 90.3% | [3]; [8] 98% | [3]; at 50.0 µM 86.2% | [4]; [8] 96% | [5]; [8] 97% | [6]; [8] 97% | [6]; at 50.0 µM 95.7%

C[CH2][Sn]1([CH2]C)[O]C2C(OC)OC3COC(c4ccccc4)OC3C2[O]1 (stereo not given)
active: [1]; [7] 77% | [1]; [8] 80% | [2]; [8] 70% | [3]; [8] 77% | [5]; at 50.0 µM 71.8%
inactive: [1]; at 50.0 µM 18.4% | [2]; [7] 42% | [2]; at 50.0 µM 61.2% | [3]; [7] 67% | [3]; at 50.0 µM -9.95% | [4]; [7] 68% | [4]; [8] 40% | [4]; at 50.0 µM -21.4% | [5]; [7] 69% | [5]; [8] 40% | [6]; [7] 53% | [6]; [8] 54% | [6]; at 50.0 µM -16.1%

CCC[CH2][Sn]([CH2]CCC)([O]C(=O)CCC(C)=O)[O]C(=O)CCC(C)=O
active: [1]; [7] 73% | [1]; [8] 98% | [1]; at 50.0 µM 87% | [2]; [7] 80% | [2]; [8] 99% | [2]; at 50.0 µM 91.7% | [3]; [7] 79% | [3]; [8] 99% | [3]; at 50.0 µM 89.7% | [4]; [7] 74% | [4]; [8] 99% | [4]; at 50.0 µM 90.3% | [5]; [7] 89% | [5]; [8] 99% | [5]; at 50.0 µM 88.4% | [6]; [7] 81% | [6]; [8] 98% | [6]; at 50.0 µM 91.7%

[CH3][Sn]([CH3])([S]CCS(=O)(=O)O)[S]CCS(=O)(=O)O
inactive: [1]; [7] 10% | [1]; [8] 7% | [1]; at 50.0 µM 33.5% | [2]; [7] 9% | [2]; [8] 11% | [2]; at 50.0 µM 7.1% | [3]; [7] -38% | [3]; [8] -30% | [3]; at 50.0 µM -9.75% | [4]; [7] -10% | [4]; [8] -12% | [4]; at 50.0 µM -5.95% | [5]; [7] -20% | [5]; [8] -24% | [5]; at 50.0 µM -12.2% | [6]; [7] 14% | [6]; [8] 11% | [6]; at 50.0 µM -61.6%

CN(C=O)C(=S)[S][Sb]([S]C(=S)N(C)C=O)[S]c1nc2ccc(N=Nc3ccc(NS(=O)(=O)c4ccc(NC(=O)C(N5CC5)(N5CC5)N5CC5)cc4)cc3)cc2s1
active: [1]; at 50.0 µM 99.2% | [2]; at 50.0 µM 99.3% | [3]; at 50.0 µM 99.5% | [4]; at 50.0 µM 98.7% | [5]; at 50.0 µM 99.2% | [6]; at 50.0 µM 99.2%
inactive: [1]; [7] 4% | [1]; [8] 6% | [2]; [7] 0% | [2]; [8] -5% | [3]; [7] -1% | [3]; [8] 20% | [4]; [7] 4% | [4]; [8] 3% | [5]; [7] 2% | [5]; [8] 8% | [6]; [7] 0% | [6]; [8] 4%

CCOC(=O)[C]1([Pb]([CH3])([CH3])[CH3])N=NC(C(=O)OC)=C1C(=O)OC (stereo not given)
inactive: [1]; [7] 6% | [1]; [8] 32% | [1]; at 50.0 µM 68.8% | [2]; [7] -1% | [2]; [8] -14% | [2]; at 50.0 µM -2.15% | [3]; [7] 2% | [3]; [8] 22% | [3]; at 50.0 µM 29.8% | [4]; [7] 4% | [4]; [8] 5% | [4]; at 50.0 µM 14.2% | [5]; [7] -2% | [5]; [8] 32% | [5]; at 50.0 µM 15.9% | [6]; [7] 1% | [6]; [8] -2% | [6]; at 50.0 µM 30.7%

COC(=O)[CH2][Sn]([CH2]C(=O)OC)([c]1ccccc1)[c]1ccccc1
inactive: [4]; [7] 52%
active: [1]; [7] 80% | [1]; [8] 97% | [1]; at 50.0 µM 88.3% | [2]; [7] 79% | [2]; [8] 99% | [2]; at 50.0 µM 88.5% | [3]; [7] 77% | [3]; [8] 99% | [3]; at 50.0 µM 86.9% | [4]; [8] 99% | [4]; at 50.0 µM 86.7% | [5]; [7] 82% | [5]; [8] 99% | [5]; at 50.0 µM 84.4% | [6]; [7] 86% | [6]; [8] 97% | [6]; at 50.0 µM 92%
